# Measurements: PubChem BioAssay (EPA / NIEHS)
# Where “and” joins values, the source holds several entries; their conditions need not be identical. Equal entries are not always repeated. Inconclusive results are not listed. Calls of active or inactive are those of the source. Rule for the calls: active = hit-call score of the fitted dose curve at least 0.9, where 1 is the maximum; inconclusive = response in the unintended direction; inactive = score below 0.9.
# Legend:
# [1] = test system: turtle Androgen Receptor (AR), gene 101947425; test: ATG_trAR_XSP1: Attagene TRANS-FACTORIAL Multi-Species (XSP1) HepG2 Assay for turtle Androgen Receptor (AR) (AID 2283786)
# In short: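 HepG2 cells transiently transfected with a turtle AR–GAL4 chimera and GAL4-UAS reporter, co-treated with 3 nM 6-alpha-fluorotestosterone for partial stimulation. Reporter mRNA is quantified at 24 h by RT-PCR and capillary electrophoresis, gain-of-signal versus DMSO.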
# [2] = target: Estrogen receptor beta (Homo sapiens) (UniProt Q92731); test: ATG_hERb_XSP1: Attagene TRANS-FACTORIAL Multi-Species (XSP1) HepG2 Assay for human Estrogen Receptor (ESR2) (AID 2283788)
# Estrogen receptor beta (Homo sapiens), sequence (Q92731 whole entry, looked up, the tested form may be a part): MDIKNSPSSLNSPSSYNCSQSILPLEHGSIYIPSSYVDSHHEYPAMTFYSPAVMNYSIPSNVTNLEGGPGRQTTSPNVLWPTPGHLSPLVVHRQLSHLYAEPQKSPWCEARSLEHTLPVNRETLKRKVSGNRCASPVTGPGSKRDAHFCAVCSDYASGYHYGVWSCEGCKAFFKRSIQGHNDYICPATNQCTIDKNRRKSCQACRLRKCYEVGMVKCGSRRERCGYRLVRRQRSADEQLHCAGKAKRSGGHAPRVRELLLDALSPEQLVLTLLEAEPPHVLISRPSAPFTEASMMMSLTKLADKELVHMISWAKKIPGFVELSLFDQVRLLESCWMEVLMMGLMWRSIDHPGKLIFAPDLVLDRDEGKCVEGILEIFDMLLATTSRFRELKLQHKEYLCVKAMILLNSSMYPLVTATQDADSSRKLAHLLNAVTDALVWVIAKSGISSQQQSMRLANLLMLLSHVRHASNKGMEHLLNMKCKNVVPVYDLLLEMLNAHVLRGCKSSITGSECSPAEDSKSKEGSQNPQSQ
# In short: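 HepG2 cells transiently transfected with GAL4-UAS multiplexed reporter units, 3 nM 6-alpha-fluorotestosterone present; 24 h exposure. Reporter mRNA measured by RT-PCR, fluorescent labelling and capillary electrophoresis; gain of signal fitted against DMSO.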
# [3] = target: GAL4 Transcription Factor (Internal Marker), GAL4 (gene 855828) (UniProt P04386); test: ATG_GAL4_XSP1: Attagene TRANS-FACTORIAL Multi-Species (XSP1) HepG2 Assay for GAL4 Transcription Factor (Internal Marker) (AID 2283789)
# GAL4 Transcription Factor (Internal Marker), GAL4 (gene 855828), sequence (P04386 whole entry, looked up, the tested form may be a part): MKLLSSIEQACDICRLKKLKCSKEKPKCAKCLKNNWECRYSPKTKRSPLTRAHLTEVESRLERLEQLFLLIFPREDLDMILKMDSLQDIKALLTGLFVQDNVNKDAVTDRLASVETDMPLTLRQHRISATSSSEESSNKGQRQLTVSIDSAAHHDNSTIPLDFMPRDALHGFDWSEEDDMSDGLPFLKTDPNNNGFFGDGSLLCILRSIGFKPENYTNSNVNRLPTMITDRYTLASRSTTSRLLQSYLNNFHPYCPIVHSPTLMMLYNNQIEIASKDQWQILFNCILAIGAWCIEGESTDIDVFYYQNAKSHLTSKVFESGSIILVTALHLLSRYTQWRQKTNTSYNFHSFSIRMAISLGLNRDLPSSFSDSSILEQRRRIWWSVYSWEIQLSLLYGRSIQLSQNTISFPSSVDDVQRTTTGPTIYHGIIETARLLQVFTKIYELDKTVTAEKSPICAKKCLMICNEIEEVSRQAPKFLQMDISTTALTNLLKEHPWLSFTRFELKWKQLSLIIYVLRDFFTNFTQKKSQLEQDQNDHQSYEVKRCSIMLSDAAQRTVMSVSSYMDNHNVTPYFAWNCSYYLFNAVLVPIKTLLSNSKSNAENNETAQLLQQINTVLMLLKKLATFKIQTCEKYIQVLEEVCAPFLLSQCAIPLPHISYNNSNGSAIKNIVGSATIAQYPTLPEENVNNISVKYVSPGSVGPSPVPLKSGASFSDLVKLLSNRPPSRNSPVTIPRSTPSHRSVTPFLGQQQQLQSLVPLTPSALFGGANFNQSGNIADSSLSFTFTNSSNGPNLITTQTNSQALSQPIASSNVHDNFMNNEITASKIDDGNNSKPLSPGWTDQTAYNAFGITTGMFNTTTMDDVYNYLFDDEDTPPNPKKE
# In short: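 HepG2 cells transiently transfected with multiplexed GAL4-UAS reporter units were exposed for 24 h with 3 nM 6-alpha-fluorotestosterone present. Reporter mRNA was quantified by RT-PCR, FAM labelling, HpaI digestion and capillary electrophoresis; background-control readout, gain-of-signal versus DMSO.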
# [4] = ATG_M_06_XSP1: Attagene TRANS-FACTORIAL Multi-Species (XSP1) HepG2 Assay for M06 Transcription Factor (Internal Marker) (AID 2283790)
# In short: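 Transfected HepG2 multi-reporter system treated 24 h in the presence of 3 nM 6-alpha-fluorotestosterone. The M06 internal marker transcript was quantified by RT-PCR with capillary electrophoresis as a background control, and gain of signal was scored versus DMSO.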
# [5] = ATG_M_61_XSP1: Attagene TRANS-FACTORIAL Multi-Species (XSP1) HepG2 Assay for M61 Transcription Factor (Internal Marker) (AID 2283797)
# In short: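 HepG2 cells transiently transfected with multiplexed GAL4-driven reporter units, dosed 24 h with 3 nM 6-alpha-fluorotestosterone present. Reporter mRNA quantified by RT-PCR, 6-FAM labelling, HpaI digestion and capillary electrophoresis; internal-marker background control, gain of signal versus DMSO.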
# [6] = target: mouse Peroxisome Proliferator-activated Receptor gamma (PPARg), Pparg (gene 19016) (UniProt P37238); test: ATG_mPPARg_XSP1: Attagene TRANS-FACTORIAL Multi-Species (XSP1) HepG2 Assay for mouse Peroxisome Proliferator-activated Receptor gamma (PPARg) (AID 2283802)
# In short: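 HepG2 cells transiently transfected with GAL4-UAS reporter units driven by mouse PPARg–GAL4 chimera; 3 nM 6-alpha-fluorotestosterone present. After 24 h dosing, reporter mRNA quantified by RT-PCR, fluorescent labelling and capillary electrophoresis; gain of signal versus DMSO.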
# [7] = target: Nuclear receptor subfamily 1 group I member 2 (Mus musculus) (UniProt O54915); test: ATG_mPXR_XSP1: Attagene TRANS-FACTORIAL Multi-Species (XSP1) HepG2 Assay for mouse Pregnane X Receptor (PXR) (AID 2283803)
# Nuclear receptor subfamily 1 group I member 2 (Mus musculus), sequence (O54915 whole entry, looked up, the tested form may be a part): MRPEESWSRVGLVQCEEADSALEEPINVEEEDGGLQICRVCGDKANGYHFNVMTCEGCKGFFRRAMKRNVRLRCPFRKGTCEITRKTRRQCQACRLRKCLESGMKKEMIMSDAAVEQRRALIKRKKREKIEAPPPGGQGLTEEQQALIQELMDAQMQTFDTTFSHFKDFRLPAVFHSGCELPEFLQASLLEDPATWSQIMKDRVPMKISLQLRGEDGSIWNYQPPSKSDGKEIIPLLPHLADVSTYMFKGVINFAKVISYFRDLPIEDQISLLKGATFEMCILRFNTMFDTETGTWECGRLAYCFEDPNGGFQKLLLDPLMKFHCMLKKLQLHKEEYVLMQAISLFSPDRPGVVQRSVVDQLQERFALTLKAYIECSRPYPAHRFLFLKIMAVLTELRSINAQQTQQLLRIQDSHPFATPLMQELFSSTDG
# In short: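 Transiently transfected HepG2 cells expressing a receptor-Gal4 chimera drive a GAL4-UAS reporter; 3 nM 6-alpha-fluorotestosterone included. Reporter mRNA read 24 h post-dose by RT-PCR and capillary electrophoresis; gain of signal relative to DMSO.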
# [8] = target: frog Thyroid hormone Receptor alpha (TRa), thra-a (gene 397942) (UniProt P15204); test: ATG_frTRa_XSP1: Attagene TRANS-FACTORIAL Multi-Species (XSP1) HepG2 Assay for frog Thyroid hormone Receptor alpha (TRa) (AID 2283804)
# frog Thyroid hormone Receptor alpha (TRa), thra-a (gene 397942), sequence (P15204 whole entry, looked up, the tested form may be a part): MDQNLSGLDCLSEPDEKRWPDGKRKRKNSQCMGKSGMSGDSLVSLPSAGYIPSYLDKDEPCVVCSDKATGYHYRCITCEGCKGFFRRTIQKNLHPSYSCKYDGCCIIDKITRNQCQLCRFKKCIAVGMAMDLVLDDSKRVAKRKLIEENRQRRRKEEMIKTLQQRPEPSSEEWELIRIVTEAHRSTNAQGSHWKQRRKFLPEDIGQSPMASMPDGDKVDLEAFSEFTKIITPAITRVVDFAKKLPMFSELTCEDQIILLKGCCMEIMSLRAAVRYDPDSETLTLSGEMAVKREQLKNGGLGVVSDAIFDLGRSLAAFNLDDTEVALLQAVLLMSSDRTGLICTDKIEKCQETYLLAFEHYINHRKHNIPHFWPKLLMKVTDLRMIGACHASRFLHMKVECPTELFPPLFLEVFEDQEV
# In short: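 HepG2 cells transiently transfected with frog TRa-GAL4 chimeric reporter units, dosed 24 hr with 3 nM 6-alpha-fluorotestosterone present; reporter mRNA quantified by RT-PCR, fluorescent labelling and capillary electrophoresis, gain of signal versus DMSO.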
# [9] = target: human Thyroid hormone Receptor alpha (TRa), THRA (gene 7067) (UniProt P10827); test: ATG_hTRa_XSP1: Attagene TRANS-FACTORIAL Multi-Species (XSP1) HepG2 Assay for human Thyroid hormone Receptor alpha (TRa) (AID 2283805)
# human Thyroid hormone Receptor alpha (TRa), THRA (gene 7067), sequence (P10827 whole entry, looked up, the tested form may be a part): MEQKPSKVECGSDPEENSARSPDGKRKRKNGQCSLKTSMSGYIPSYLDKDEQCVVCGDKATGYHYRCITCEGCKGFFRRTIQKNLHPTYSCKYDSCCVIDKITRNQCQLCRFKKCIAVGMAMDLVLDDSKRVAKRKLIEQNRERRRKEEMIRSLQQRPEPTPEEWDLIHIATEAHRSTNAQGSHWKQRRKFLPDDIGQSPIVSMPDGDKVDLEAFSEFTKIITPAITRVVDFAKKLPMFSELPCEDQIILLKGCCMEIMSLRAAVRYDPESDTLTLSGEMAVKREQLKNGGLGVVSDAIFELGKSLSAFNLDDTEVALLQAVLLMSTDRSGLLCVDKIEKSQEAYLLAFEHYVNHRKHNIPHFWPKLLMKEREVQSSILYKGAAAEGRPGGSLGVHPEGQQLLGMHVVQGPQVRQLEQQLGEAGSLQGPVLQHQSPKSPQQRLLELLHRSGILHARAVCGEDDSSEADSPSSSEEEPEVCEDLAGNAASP
# In short: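 HepG2 cells transiently transfected with GAL4-UAS reporter units expressing chimeric NR-Gal4 proteins, dosed 24 hours with 3 nM 6-alpha-fluorotestosterone present. Reporter mRNA measured by RT-PCR and capillary electrophoresis; gain of signal fitted versus DMSO.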
# [10] = test system: turtle Thyroid Hormone Receptor, alpha (TRa), gene 101949057; test: ATG_trTRa_XSP1: Attagene TRANS-FACTORIAL Multi-Species (XSP1) HepG2 Assay for turtle Thyroid Hormone Receptor, alpha (TRa) (AID 2283806)
# In short: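 HepG2 cells transiently transfected with GAL4-UAS reporter units and chimeric receptor-Gal4 constructs, with 3 nM 6-alpha-fluorotestosterone present. Reporter mRNA was quantified 24 h after dosing by RT-PCR, 6-FAM labelling and capillary electrophoresis; gain of signal versus DMSO.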
# [11] = target: zebrafish Thyroid Hormone Receptor alpha (TRa), thraa (gene 30670) (UniProt Q98867); test: ATG_zfTRa_XSP1: Attagene TRANS-FACTORIAL Multi-Species (XSP1) HepG2 Assay for zebrafish Thyroid Hormone Receptor alpha (TRa) (AID 2283807)
# zebrafish Thyroid Hormone Receptor alpha (TRa), thraa (gene 30670), sequence (Q98867 whole entry, looked up, the tested form may be a part): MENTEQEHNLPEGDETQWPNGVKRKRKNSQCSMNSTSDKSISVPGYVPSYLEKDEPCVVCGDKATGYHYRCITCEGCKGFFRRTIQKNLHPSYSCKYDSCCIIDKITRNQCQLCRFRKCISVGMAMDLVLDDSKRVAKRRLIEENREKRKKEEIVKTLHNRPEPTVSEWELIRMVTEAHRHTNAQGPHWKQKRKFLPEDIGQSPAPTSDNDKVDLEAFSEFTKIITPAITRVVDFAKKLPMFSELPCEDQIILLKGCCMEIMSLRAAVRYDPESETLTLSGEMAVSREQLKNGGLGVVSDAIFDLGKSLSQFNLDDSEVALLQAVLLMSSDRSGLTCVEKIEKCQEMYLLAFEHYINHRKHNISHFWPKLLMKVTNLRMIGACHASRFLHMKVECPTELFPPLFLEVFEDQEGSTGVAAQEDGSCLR
# In short: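 HepG2 cells transiently transfected with GAL4-UAS reporter units including a zebrafish TRa–Gal4 chimera, dosed 24 h with 3 nM 6-alpha-fluorotestosterone present. Reporter mRNA quantified by RT-PCR and capillary electrophoresis; gain versus DMSO.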
# [12] = target: human Thyroid hormone Receptor beta (TRb), THRB (gene 7068) (UniProt P10828); test: ATG_hTRb_XSP1: Attagene TRANS-FACTORIAL Multi-Species (XSP1) HepG2 Assay for human Thyroid hormone Receptor beta (TRb) (AID 2283808)
# human Thyroid hormone Receptor beta (TRb), THRB (gene 7068), sequence (P10828 whole entry, looked up, the tested form may be a part): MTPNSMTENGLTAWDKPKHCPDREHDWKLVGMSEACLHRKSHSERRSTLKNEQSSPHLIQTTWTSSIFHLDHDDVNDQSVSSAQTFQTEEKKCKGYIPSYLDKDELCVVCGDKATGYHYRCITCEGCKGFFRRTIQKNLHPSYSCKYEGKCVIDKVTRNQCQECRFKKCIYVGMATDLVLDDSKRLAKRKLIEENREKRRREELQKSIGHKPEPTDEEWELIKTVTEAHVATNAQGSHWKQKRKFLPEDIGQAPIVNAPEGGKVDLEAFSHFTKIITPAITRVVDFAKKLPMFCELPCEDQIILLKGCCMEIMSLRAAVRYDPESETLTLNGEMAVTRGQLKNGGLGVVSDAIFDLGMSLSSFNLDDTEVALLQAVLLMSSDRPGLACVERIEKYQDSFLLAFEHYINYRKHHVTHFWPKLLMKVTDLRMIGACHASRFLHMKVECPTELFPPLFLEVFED
# In short: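 HepG2 cells transiently transfected with reporter units driving GAL4-UAS reporters for chimeric NR-Gal4 proteins; 24 h chemical exposure with 3 nM 6-alpha-fluorotestosterone present. Reporter mRNA quantified by RT-PCR and capillary electrophoresis, gain of signal versus DMSO.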
# [13] = target: zebrafish Thyroid Hormone Receptor beta (TRb), thrb (gene 30607) (UniProt Q9PVE4); test: ATG_zfTRb_XSP1: Attagene TRANS-FACTORIAL Multi-Species (XSP1) HepG2 Assay for zebrafish Thyroid Hormone Receptor beta (TRb) (AID 2283809)
# zebrafish Thyroid Hormone Receptor beta (TRb), thrb (gene 30607), sequence (Q9PVE4 whole entry, looked up, the tested form may be a part): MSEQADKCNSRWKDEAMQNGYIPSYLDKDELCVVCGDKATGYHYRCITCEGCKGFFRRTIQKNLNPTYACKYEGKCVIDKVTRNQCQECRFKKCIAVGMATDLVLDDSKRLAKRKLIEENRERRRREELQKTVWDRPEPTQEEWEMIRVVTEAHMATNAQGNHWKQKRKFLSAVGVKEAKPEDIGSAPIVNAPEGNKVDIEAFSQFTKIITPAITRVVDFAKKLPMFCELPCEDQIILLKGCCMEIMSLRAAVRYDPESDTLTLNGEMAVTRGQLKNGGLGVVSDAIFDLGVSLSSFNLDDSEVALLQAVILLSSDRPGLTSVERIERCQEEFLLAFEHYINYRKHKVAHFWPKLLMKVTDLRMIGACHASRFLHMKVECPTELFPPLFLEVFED
# In short: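 HepG2 cells transiently transfected with multiplexed GAL4-UAS reporter units expressing chimeric zebrafish TRb–Gal4. Dosed 24 h with 3 nM 6-alpha-fluorotestosterone present; reporter mRNA measured by RT-PCR, HpaI digestion and capillary electrophoresis; gain of signal versus DMSO.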
# [14] = ATG_XTT_Cytotoxicity_XSP1: Cytotoxicity Assessment in the Attagene TRANS-FACTORIAL Multi-Species (XSP1) HepG2 Assay (AID 2283810)
# In short: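 XTT viability readout taken at 24 hours post-dosing in HepG2 liver cells co-treated with 3 nM 6-alpha-fluorotestosterone. Signal loss relative to DMSO controls reflects cytotoxicity.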
# [15] = ATG_M_06_XSP2: Attagene TRANS-FACTORIAL Multi-Species (XSP2) HepG2 Assay for M06 Transcription Factor (Internal Marker) (AID 2283811);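 note: hits are increases in signal above the DMSO baseline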
# In short: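 HepG2 cells transiently transfected with GAL4-UAS multiple reporter units, medium containing 3 nM 6-alpha-fluorotestosterone and 1.5 nM norgestrel; reporter mRNA measured 24 hours post-dosing by RT-PCR and capillary electrophoresis. Internal background marker, gain of signal vs DMSO.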
# [16] = test system: turtle Estrogen Receptor (ERa), gene 101933533; test: ATG_trERa_XSP2: Attagene TRANS-FACTORIAL Multi-Species (XSP2) HepG2 Assay for turtle Estrogen Receptor (ERa) (AID 2283812);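 note: human HepG2 liver cells transiently expressing turtle ERa-Gal4 chimeric receptor; actives raise reporter signal above DMSO so AC50 reflects agonist activity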
# In short: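 HepG2 cells transiently transfected with GAL4-UAS reporter units expressing turtle ERa-Gal4 chimera. Reporter mRNA measured after 24 h dosing by RT-PCR, fluorescent labelling and capillary electrophoresis; gain of signal fitted versus DMSO.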
# [17] = target: Estrogen receptor beta (Homo sapiens) (UniProt Q92731); test: ATG_hERb_XSP2: Attagene TRANS-FACTORIAL Multi-Species (XSP2) HepG2 Assay for human Estrogen Receptor (ERb) (AID 2283813);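 note: actives raise reporter mRNA above DMSO so AC50 reflects agonist induction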
# In short: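 HepG2 cells transiently transfected with GAL4-UAS reporter units and chimeric human ERb-Gal4, 24 h exposure. Reporter mRNA quantified by RT-PCR with FAM labelling, HpaI digestion and capillary electrophoresis; gain of signal versus DMSO.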
# [18] = target: GAL4 Transcription Factor (Internal Marker), GAL4 (gene 855828) (UniProt P04386); test: ATG_GAL4_XSP2: Attagene TRANS-FACTORIAL Multi-Species (XSP2) HepG2 Assay for GAL4 Transcription Factor (Internal Marker) (AID 2283814);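 note: GAL4 reporter mRNA background control in MRTU transfected cells not a receptor target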
# In short: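 HepG2 cells transiently transfected with GAL4-UAS reporter units, stimulated with 3 nM 6-alpha-fluorotestosterone plus 1.5 nM norgestrel, dosed 24 h. Reporter mRNA by RT-PCR/capillary electrophoresis; gain-of-signal fit versus DMSO, background control.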
# AR (gene 367) = AR (gene 367) (UniProt P10275); test: ACEA_AR_antagonist_80hr: ACEA Biosciences xCELLigence Real-Time Cell Analysis on Androgen Receptor Antagonism for Proliferation (AID 2283787);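 note: 22Rv1 human prostate cancer cells with growth followed by electrical impedance; hits lower the impedance growth signal relative to DMSO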
# AR (gene 367), sequence (P10275 whole entry, looked up): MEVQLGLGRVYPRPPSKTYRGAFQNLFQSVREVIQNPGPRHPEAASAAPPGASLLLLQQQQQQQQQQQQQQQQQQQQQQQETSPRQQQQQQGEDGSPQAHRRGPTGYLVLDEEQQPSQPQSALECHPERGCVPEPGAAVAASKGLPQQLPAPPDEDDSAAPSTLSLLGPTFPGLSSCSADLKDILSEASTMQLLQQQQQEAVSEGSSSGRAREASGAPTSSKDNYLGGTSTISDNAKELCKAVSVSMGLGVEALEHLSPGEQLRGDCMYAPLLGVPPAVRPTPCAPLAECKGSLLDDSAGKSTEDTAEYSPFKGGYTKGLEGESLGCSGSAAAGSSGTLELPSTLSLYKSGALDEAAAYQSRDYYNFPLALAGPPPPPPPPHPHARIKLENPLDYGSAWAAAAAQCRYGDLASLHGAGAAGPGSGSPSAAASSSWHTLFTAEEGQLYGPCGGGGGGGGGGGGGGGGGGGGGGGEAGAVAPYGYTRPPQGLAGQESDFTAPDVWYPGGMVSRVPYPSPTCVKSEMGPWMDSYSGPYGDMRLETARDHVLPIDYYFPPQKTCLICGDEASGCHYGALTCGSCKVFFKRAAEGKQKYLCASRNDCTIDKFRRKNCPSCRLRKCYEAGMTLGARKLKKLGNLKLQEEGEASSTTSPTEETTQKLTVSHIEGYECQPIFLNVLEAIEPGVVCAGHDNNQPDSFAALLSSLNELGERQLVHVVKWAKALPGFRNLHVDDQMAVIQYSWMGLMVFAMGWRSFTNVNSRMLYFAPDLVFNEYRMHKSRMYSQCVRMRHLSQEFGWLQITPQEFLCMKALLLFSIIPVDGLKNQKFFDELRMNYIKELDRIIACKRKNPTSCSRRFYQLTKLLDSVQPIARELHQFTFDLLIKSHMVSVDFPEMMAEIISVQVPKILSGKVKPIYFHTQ
# In short: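 22Rv1 cells in assay medium, growth tracked by electrical impedance; compounds eight-point 1:4 dilutions from 100 uM final, duplicate plates. Endpoint at 80 h; loss of signal versus DMSO.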
# [19] = STM_H9_NormalizedViability: Cytotoxicity Assessment at 120 hours in the Stemina devTOX quickPredict H9 human embryonic stem cell (hESC)-based Assay (AID 2283784)
# In short: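 Undifferentiated H9 hESCs kept pluripotent were exposed to compound, with media and chemical replaced every 24h. CellTiter-Fluor protease-substrate fluorescence was background-corrected and normalized per plate to the 0.1% DMSO vehicle; signal loss indicates reduced viability.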
structure (smiles),measurement,setting,value
O=C(c1ccc(O)cc1)c1ccc(O)cc1O,AC50,[1],2690 nM (active)
same,AC50,[2],531 nM (active)
same,outcome,[3],inactive
same,outcome,[4],inactive
same,outcome,[5],inactive
same,outcome,[6],inactive
same,outcome,[7],inactive
same,outcome,[8],inactive
same,outcome,[9],inactive
same,outcome,[10],inactive
same,outcome,[11],inactive
same,outcome,[12],inactive
same,outcome,[13],inactive
same,outcome,[14],inactive
same,outcome,[15],inactive
same,AC50,[16],3.24 µM (active)
same,AC50,[17],1.6 µM (active)
same,outcome,[18],inactive
CCCCC/C=C\CCC=O,outcome,AR (gene 367),inactive
CC(C)(C)c1ccc(-c2ccc(C(C)(C)C)cc2)cc1,outcome,AR (gene 367),inactive
CN(C)c1ccc(N=Nc2ccccc2C(=O)O)cc1,AC50,[19],68100 nM (active)
CC(C)=CCC[C@H](C)CCO,outcome,AR (gene 367),inactive
CC(C)c1ccc2cc(C(C)C)ccc2c1,outcome,AR (gene 367),inactive
CCCc1ccc(OC)cc1,outcome,AR (gene 367),inactive
Oc1ccc(Cl)cc1Cc1cc(Cl)ccc1O,AC50,AR (gene 367),10200 nM (active)
Nc1ccc(N)c(Cl)c1,AC50,[19],18700 nM (active)
O=c1cc(-c2ccccc2)oc2ccccc12,AC50,AR (gene 367),28.4 nM (active)
COC(=O)c1c(C)cc(O)c(C)c1O,outcome,[15],inactive
same,AC50,[16],8.55 µM (active) and 31.2 µM (active)
same,AC50,[17],8.13 µM (active) and 12.3 µM (active)
same,outcome,[18],inactive
